# PubChem BioAssay (EPA / NIEHS)
# Calls of active or inactive are those of the source. How the source made its calls: active means hit-call score of the fitted dose curve at least 0.9, where 1 is the maximum; inactive means score below 0.9.
# Target: X-box-binding protein 1 (Homo sapiens) (UniProt P17861)
# Test: ATG_Xbp1_CIS: Attagene CIS-FACTORIAL HepG2 Assay for human X-box Binding Protein 1 (XBP1) (AID 2282972)
# Conditions: HepG2 XBP1 cis-element reporter, Attagene multiplex; actives raise or lower the signal
# Experimental: ATG_CIS is a cell-based, multiplexed-readout assay that uses HepG2, a human liver cell line, with measurements taken at 24 hours after chemical dosing in a 24-well plate.ATG_Xbp1_CIS is one of 52 assay component(s) measured or calculated from the ATG_CIS assay. It is designed to make measurements of mRNA induction, a form of inducible reporter, as detected with fluorescence intensity signals by Reverse transcription polymerase chain reaction (RT-PCR) and Capillary electrophoresis technology.Data from the assay component ATG_Xbp1_CIS was analyzed into 1 assay endpoint. This assay endpoint, ATG_Xbp1_CIS, was analyzed with bidirectional fitting relative to DMSO as the negative control and baseline of activity. Using a type of inducible reporter, measures of mRNA for gain or loss-of-signal activity can be used to understand the reporter gene at the transcription factor-level as they relate to the gene XBP1. Furthermore, this assay endpoint can be referred to as a primary readout, because this assay has produced multiple assay endpoints where this one serves a reporter gene function. To generalize the intended target to other relatable targets, this assay endpoint is annotated to the dna binding intended target family, where the subfamily is basic leucine zipper.
# Human liver HepG2 cells are transiently transfected with multiple reporter transcription units (MRTUs) in 6-well plates using FuGene 6 reagent (Roche; 3 ml FuGene/1 mg DNA). The MRTU constructs are regulated by a cis-regulating element (promoter). […] A major difference between the CIS and TRANS system is that in CIS activities of endogenous TFs are measured, whereas the TRANS assay evaluates changes in activities of exogenous, chimeric NR-Gal4 proteins. […] At the end of 24 hour incubation, total RNA was isolated using TriZol reagent (Invitrogen). The isolated RNA is then reverse-transcribed using oligo(dT) primer and Mo-MLV reverse transcriptase (Invitrogen) with DNAse I (Ambion) treatment for 30 min. The one-tenth of the produced cDNA was amplified by PCR using Taq DNA polymerase (Invitrogen) and two reporter sequence-specific primers. The PCR products were fluorescently labeled by primer extension with 6-arboxyfluorescein (6-FAM) 5'-labeled reporter sequence-specific primer (2 min at 95 C, 20 s at 68 C and 10 min at 72 C) and these products were digested with 5U of HpaI (New England Biolabs) for 2h at 37 C. The fragments were purified using Qiaquick PCR columns (Qiagen), analyzed on an ABI 3130xL genetic analyzer (Applied Biosystems) with peak positions identified by using a set of X-rhodamine (ROX)-labeled MapMarker1000 molecular weight standards (BioVentures). The raw capillary electrophoresis data was processed using Attagraph software (Attagene).
# X-box-binding protein 1 (Homo sapiens), sequence (P17861 whole entry, looked up): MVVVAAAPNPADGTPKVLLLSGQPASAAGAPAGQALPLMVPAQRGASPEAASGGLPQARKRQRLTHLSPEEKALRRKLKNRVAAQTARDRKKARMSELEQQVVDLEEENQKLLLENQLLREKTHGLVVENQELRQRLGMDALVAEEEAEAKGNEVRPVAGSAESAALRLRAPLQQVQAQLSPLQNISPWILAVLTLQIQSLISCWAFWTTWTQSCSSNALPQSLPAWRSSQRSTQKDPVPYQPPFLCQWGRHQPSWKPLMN
Compound,outcome,AC50
NS(=O)(=O)C(F)(F)C(F)(F)C(F)(F)C(F)(F)C(F)(F)C(F)(F)F,inactive,–
CNS(=O)(=O)C(F)(F)C(F)(F)C(F)(F)C(F)(F)C(F)(F)C(F)(F)C(F)(F)C(F)(F)F,inactive,–
CCN=C1C=CC(=C(c2ccc(N(CC)CC)cc2)c2ccc(N(CC)CC)cc2)c2ccccc21,–,1.86 µM (active)
CC(=O)CCC(C)C,inactive,–
CC(O)C#CC(C)O (stereo not given),inactive,–
O=S(=O)(O)CCC(F)(F)C(F)(F)C(F)(F)C(F)(F)F,inactive,–
OC(O)C(F)(F)C(F)(F)F,inactive,–
O=C(O)CCC(F)(F)C(F)(F)C(F)(F)C(F)(F)C(F)(F)C(F)(F)C(F)(F)F,inactive,–
C[Si](Cl)(Cl)CCC(F)(F)C(F)(F)C(F)(F)C(F)(F)C(F)(F)C(F)(F)F,inactive,–
O=C(O)C(F)(F)C(F)(F)C(F)(F)OC(F)(C(F)(F)F)C(F)(F)F,inactive,–
CCOC(=O)CC(=O)C(F)(F)C(F)(F)F,inactive,–
O=C(F)C1(F)C(F)(F)C(F)(F)C(F)(F)C(F)(F)C1(F)F,inactive,–
CC(C)OC(=O)COc1ccc(Cl)cc1Cl,inactive,–
CCCCCCCC/C=C\CCCCCCCC(=O)N(C)CC(=O)O,inactive,–
FC(F)(F)C(F)(F)C(F)(F)C(F)(F)C(F)(F)C(F)(F)C(F)(F)CCI,inactive,–
Cc1ccc([N+](=O)[O-])c(C)c1,inactive,–
Nc1cc([N+](=O)[O-])cc(Cl)c1O,inactive,–
CC1=CC2C3C=CC(C3)C2C1C (stereo not given),inactive,–
NC(=O)C(F)(F)C(F)(F)C(F)(F)C(F)(F)C(N)=O,inactive,–
Cc1cc(O)c(C(C)(C)C)cc1C(C)(C)C,inactive,–

Compound,outcome,AC50
CCC(C)CO (stereo not given),inactive,–
CC(C)(C)C(=O)C1C(=O)c2ccccc2C1=O,inactive,–
OCC(F)(F)C(F)(F)C(F)(F)C(F)(F)C(F)(F)C(F)(F)C(F)(F)C(F)(F)CO,inactive,–
CCN(CC)c1ccc(C=O)cc1,inactive,–
CCOC(C=C(C)CCC=C(C)C)OCC,inactive,–
FC(F)(F)C(F)(F)C(F)(F)C(F)(F)C(F)(F)C(F)(F)CC[Si](Cl)(Cl)Cl,inactive,–
C=C(C)C(=O)OCC(F)(F)C(F)(F)C(F)(F)C(F)F,inactive,–
Brc1nc2ccccc2s1,inactive,–
CCCCC(CC)COC(=O)c1ccc(N(C)C)cc1 (stereo not given),inactive,–
Nc1cccnc1N,inactive,–
O=S(=O)(O)c1ccc(Cl)cc1,inactive,–
c1ccc(C[P+](c2ccccc2)(c2ccccc2)c2ccccc2)cc1,–,53.4 µM (active)
C=CC(=O)OCC(F)(F)C(F)(F)C(F)(F)COC(=O)C=C,inactive,–
CCN(CCO)S(=O)(=O)C(F)(F)C(F)(F)C(F)(F)C(F)(F)C(F)(F)C(F)(F)C(F)(F)C(F)(F)F,–,29.8 µM (active)
CCOC(=O)C1CC(=O)C(=C(O)C2CC2)C(=O)C1 (stereo not given),inactive,–
CCc1cc(Cc2cc(CC)c(N)c(CC)c2)cc(CC)c1N,–,38.3 µM (active)
CCC(Cc1c(I)cc(I)c(N)c1I)C(=O)O (stereo not given),inactive,–
CN(C(=O)C(F)(F)C(F)(F)C(F)(F)F)[Si](C)(C)C,inactive,–
O=C(c1ccccc1)c1ccc(Cl)cc1,inactive,–
Cc1ccc(S(=O)(=O)C(I)I)cc1,–,7.84 µM (active)
